A short description of assay [1]: qHTS assay to test for compound auto fluorescence at 535 nm (green) in HEK293 cells (AID 720680). In general terms: In qHTS, concentration-response curves come from the screen itself.
The nature of assay [2]: qHTS assay to test for compound auto fluorescence at 460 nm (blue) in HEK293 cell free culture (AID 720681). Note: potency is the fitted concentration of half-maximal effect. Put shortly: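 Compounds were added to cell-free DMEM with 10% FBS and fluorescence read directly. The blue channel used 405 nm excitation and 460 nm emission, with triamterene as the reference fluorophore.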
Assay [3] can be described thus: qHTS assay to test for compound auto fluorescence at 535 nm (green) in HEK293 cell free culture (AID 720682). A digest of the protocol:
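Steps: dispense DMEM/10% FBS into empty wells; pin in compound or DMSO; measure fluorescence at 485/535 nm. Values are fluorescein equivalents.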

Assay [4] can be described thus: qHTS assay to test for compound auto fluorescence at 590 nm (red) in HEK293 cell free culture (AID 720683). Put shortly:
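Cell-free wells of DMEM with 10% FBS received compound, and intrinsic fluorescence was read at excitation/emission 540/590 nm. Values expressed as equivalence to Rose Bengal sodium.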

A short description of assay [5]: qHTS assay to test for compound auto fluorescence at 590 nm (red) in HepG2 cell free culture (AID 720684). A digest of the protocol: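 Compound was pinned into wells holding MEM with 10% FBS and no cells, and red fluorescence was read at Ex/Em 540/590 nm. Signal is expressed as auto fluorescence equivalency relative to Rose Bengal sodium.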
A short description of assay [6]: qHTS assay to test for compound auto fluorescence at 460 nm (blue) in HepG2 cell free culture (AID 720685). Note: potency is the fitted concentration of half-maximal effect. Put shortly: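 Compound (23 nL) or DMSO pinned into cell-free MEM with 10% FBS; blue fluorescence read at 405/460 nm excitation/emission, expressed as auto-fluorescence equivalency to triamterene.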
A short description of assay [7]: qHTS assay to test for compound auto fluorescence at 535 nm (green) in HepG2 cell free culture (AID 720686).
Assay [8] concerns the target Glucocorticoid receptor (Homo sapiens) (UniProt P04150). Description: qHTS assay to identify small molecule agonists of the glucocorticoid receptor (GR) signaling pathway (AID 720691; active = well fitted activation curve with a large enough effect in the signal ratio in the repeat runs, not every such curve was filed as active; the % refers to the signal ratio). The conditions noted are these: GR-bla HeLa, beta-lactamase reporter ratio, 18 h; activation: at 62.4 µM (top of the series). Put shortly: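 GR-bla HeLa cells carrying a GRE-driven beta-lactamase reporter, exposed to compounds for 18 h at 37 C. Reporter activation read as fluorescence after 2 h with LiveBLAzer B/G FRET substrate at room temperature.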

Assay [9] shares this target. Description: qHTS assay to identify small molecule antagonists of the glucocorticoid receptor (GR) signaling pathway (AID 720692; active = well fitted inhibition curve with a large enough effect in the signal ratio in the repeat runs, not every such curve was filed as active; the % refers to the signal ratio; note: potency is the fitted concentration of half-maximal effect). A digest of the protocol: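 GR-bla HeLa cells carrying a GRE-driven beta-lactamase reporter received compound after 4 h plating, then dexamethasone (5 nM final). After 18 h at 37C, the FRET substrate was loaded for 2 h at room temperature and fluorescence read.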

The nature of assay [10]: qHTS assay to identify small molecule antagonists of the glucocorticoid receptor (GR) signaling pathway - cell viability counter screen (AID 720693). Note: nearly all actives have a fitted effect of over 55% in size. Note: potency is the fitted concentration of half-maximal effect.
Assay [11] is described as follows: qHTS assay to identify small molecule antagonists of the androgen receptor (AR) signaling pathway - cell viability counter screen (AID 743033; note: nearly all actives have a fitted effect of over 45% in size).
Assay [12] has as its target Androgen receptor (Homo sapiens) (UniProt P10275). The experiment in a line: qHTS assay to identify small molecule antagonists of the androgen receptor (AR) signaling pathway (AID 743035; active = well fitted inhibition curve with a large enough effect in the signal ratio in the repeat runs, not every such curve was filed as active; the % refers to the signal ratio; note: potency is the fitted concentration of half-maximal effect). A digest of the protocol: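 HEK293 cells stably carrying UAS-beta-lactamase reporter, 2,000/well, given compounds plus R1881 agonist and incubated 16 h at 37C. LiveBLAzer B/G FRET substrate then added for 2 h at room temperature before fluorescence reading.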

The target is the same in assay [13]. Description: qHTS assay to identify small molecule agonists of the androgen receptor (AR) signaling pathway using the MDA cell line (AID 743040; note: nearly all actives have a fitted effect of over 20% in size). A digest of the protocol: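 MDA-kb2 breast carcinoma cells carrying MMTV-luciferase (responsive to AR and GR), plated 5 h then treated 16 h with compounds at 37C, 0% CO2. Read-out was ONE-Glo luminescence after 30 min at room temperature.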

The nature of assay [14]: qHTS assay to identify small molecule antagonists of the androgen receptor (AR) signaling pathway using the MDA cell line - cell viability counter screen (AID 743041; note: nearly all actives have a fitted effect of over 45% in size; note: potency is the fitted concentration of half-maximal effect). Put shortly: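 MDA-kb2 AR-luc cells (MMTV-luciferase, AR/GR responsive) treated with compounds plus R1881 agonist for 16 h at 37C. CellTiter-Fluor added at 15.5 h; fluorescence read after 30 min in the same wells.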

The target of assay [15] is Androgen receptor (Homo sapiens) (UniProt P10275). The experiment in a line: qHTS assay to identify small molecule antagonists of the androgen receptor (AR) signaling pathway using the MDA cell line (AID 743042; note: nearly all actives have a fitted effect of over 55% in size; note: potency is the fitted concentration of half-maximal effect). A digest of the protocol: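 MDA-kb2 breast carcinoma cells carrying MMTV-luciferase (AR/GR responsive) were co-treated with compounds and the agonist R1881 for 16 h at 37C. Inhibition read as ONE-Glo luminescence; CellTiter-Fluor fluorescence measured in parallel for cytotoxicity.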
Chain of Androgen receptor (Homo sapiens) (P10275 whole entry, looked up): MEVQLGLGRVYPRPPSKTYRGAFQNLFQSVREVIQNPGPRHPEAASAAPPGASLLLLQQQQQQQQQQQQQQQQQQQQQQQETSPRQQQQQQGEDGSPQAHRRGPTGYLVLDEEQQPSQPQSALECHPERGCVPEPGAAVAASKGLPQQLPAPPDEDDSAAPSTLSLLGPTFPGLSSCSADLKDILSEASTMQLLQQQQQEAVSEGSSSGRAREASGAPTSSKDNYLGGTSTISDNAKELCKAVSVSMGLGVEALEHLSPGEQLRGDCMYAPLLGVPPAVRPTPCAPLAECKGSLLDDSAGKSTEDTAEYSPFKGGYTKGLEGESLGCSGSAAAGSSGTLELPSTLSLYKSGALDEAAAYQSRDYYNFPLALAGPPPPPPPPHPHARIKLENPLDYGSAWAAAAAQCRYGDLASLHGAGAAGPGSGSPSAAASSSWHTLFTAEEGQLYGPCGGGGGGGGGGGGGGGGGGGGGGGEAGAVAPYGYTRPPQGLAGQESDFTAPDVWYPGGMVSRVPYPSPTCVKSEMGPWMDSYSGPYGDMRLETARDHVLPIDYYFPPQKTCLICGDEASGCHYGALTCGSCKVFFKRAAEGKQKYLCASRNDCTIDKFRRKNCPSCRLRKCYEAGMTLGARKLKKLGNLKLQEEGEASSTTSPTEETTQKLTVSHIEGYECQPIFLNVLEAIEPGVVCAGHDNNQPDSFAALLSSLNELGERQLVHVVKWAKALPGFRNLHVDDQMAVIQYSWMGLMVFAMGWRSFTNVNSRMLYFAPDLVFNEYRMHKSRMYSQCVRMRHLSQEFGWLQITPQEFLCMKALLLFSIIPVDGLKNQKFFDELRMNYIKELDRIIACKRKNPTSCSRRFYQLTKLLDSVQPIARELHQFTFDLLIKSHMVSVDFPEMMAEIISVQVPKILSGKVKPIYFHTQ

Assay [16] is described as follows: qHTS assay for identifying genotoxic compounds that show differential cytotoxicity against isogenic chicken DT40 cell lines with known DNA damage response pathways - Rev3 mutant cell line (AID 743014). Note: nearly all actives have a fitted effect of over 55% in size. Note: potency is the fitted concentration of half-maximal effect.
Assay [17] can be described thus: qHTS assay for identifying genotoxic compounds that show differential cytotoxicity against isogenic chicken DT40 cell lines with known DNA damage response pathways - Rad54/Ku70 mutant cell line (AID 743015). Note: nearly all actives have a fitted effect of over 60% in size. Note: potency is the fitted concentration of half-maximal effect.
Assay [18] is described as follows: qHTS assay to test for compound auto fluorescence at 460 nm (blue) in HepG2 cells (AID 720687). Note: potency is the fitted concentration of half-maximal effect. Put shortly:
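HepG2 cells in MEM with 10% FBS, attached overnight at 37 C, were exposed to compound or DMSO for 1 hr at 37 C, 5% CO2. Blue fluorescence was read at 405/460 nm, with triamterene as reference fluorophore.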

Assay [19] in a line: qHTS assay for identifying genotoxic compounds that show differential cytotoxicity against isogenic chicken DT40 cell lines with known DNA damage response pathways - wild type cell line (AID 743012). Note: nearly all actives have a fitted effect of over 60% in size. Note: potency is the fitted concentration of half-maximal effect. A digest of the protocol:
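Wild-type DT40 cells (300/well) exposed to compounds for 40 hours at 37 C/5% CO2. Viability read by CellTiter-Glo luminescence after 30 min at room temperature.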

In assay [20] the target is Androgen receptor (Homo sapiens) (UniProt P10275). The experiment in a line: qHTS assay to identify small molecule agonists of the androgen receptor (AR) signaling pathway (AID 743036; active = well fitted activation curve with a large enough effect in the signal ratio in the repeat runs, with a control signal flat, not every such curve was filed as active; the % refers to the signal ratio; note: potency is the fitted concentration of half-maximal effect). Put shortly:
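Reporter line: GeneBLAzer AR-UAS-bla-GripTite (HEK293). Steps: plate cells, 4 h rest, add compounds, 16 h at 37C, add LiveBLAzer B/G substrate, 2 h at RT, read fluorescence.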

Results on eight compounds are retold here after PubChem BioAssay (Tox21).

Inconclusive results are not listed. Active and inactive are the calls of the source. Unless noted, calls come from the whole dose curve; as a rule, active = well fitted curve in the direction sought with a large enough effect in the repeat runs; inconclusive = weak or mixed curves; inactive = no such curve, though single readings can be large; an effect the other way counts as inactive or inconclusive. Positions of bridges follow the written chain, without caps; N, C: chain ends. Non-standard residues stand in square brackets, D forms with d. Residues, ends and D or L forms follow the SMILES beside them. *: point of attachment. X1 = CC[C@@H](C)[C@@H](N)C1=N[C@H](C(=O)*)CS1; d(aIle) = CC[C@H](C)[C@@H](N)C(=O)O; dOrn = NCCC[C@@H](N)C(=O)O
Tags give direction and shape of the fitted curve or compound fluorescence and quenching.

Chain of Glucocorticoid receptor (Homo sapiens) (P04150 whole entry, looked up): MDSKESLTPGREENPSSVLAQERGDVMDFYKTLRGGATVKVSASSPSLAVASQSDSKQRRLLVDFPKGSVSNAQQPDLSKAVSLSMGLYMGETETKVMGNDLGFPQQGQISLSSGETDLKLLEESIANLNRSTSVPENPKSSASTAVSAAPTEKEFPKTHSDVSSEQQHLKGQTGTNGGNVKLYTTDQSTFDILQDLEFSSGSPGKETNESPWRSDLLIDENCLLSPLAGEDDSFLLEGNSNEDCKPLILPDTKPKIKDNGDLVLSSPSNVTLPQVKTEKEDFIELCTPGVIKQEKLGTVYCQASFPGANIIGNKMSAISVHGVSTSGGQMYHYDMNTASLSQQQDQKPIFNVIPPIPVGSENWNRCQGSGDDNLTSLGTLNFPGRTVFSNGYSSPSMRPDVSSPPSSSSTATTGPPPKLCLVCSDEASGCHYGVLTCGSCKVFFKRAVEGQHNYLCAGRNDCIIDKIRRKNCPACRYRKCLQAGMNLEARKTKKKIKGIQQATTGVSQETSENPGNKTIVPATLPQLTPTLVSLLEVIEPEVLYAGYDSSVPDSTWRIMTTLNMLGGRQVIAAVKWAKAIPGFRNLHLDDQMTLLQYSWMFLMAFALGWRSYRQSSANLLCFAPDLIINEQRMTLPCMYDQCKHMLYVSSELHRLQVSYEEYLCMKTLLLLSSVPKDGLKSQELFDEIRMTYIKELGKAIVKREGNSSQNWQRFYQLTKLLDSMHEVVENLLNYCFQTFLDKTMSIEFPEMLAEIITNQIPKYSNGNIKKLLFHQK

Consider `O=S(=O)(O)CC(S)CS` (centres undefined), for which the compound was classed as inactive in [1], in assay [3], in assay [4] and in [5]. For the same compound, the Potency result in assay [2], in assay [6], in assay [7], in [8], in assay [9] and in assay [10] was “inactive” throughout. The Potency result in assay [11], in assay [12], in assay [13], in assay [14] and in assay [15] was “inactive” throughout.
As for `C=C1C(=C/C=C2\CCC[C@]3(C)[C@@H]([C@H](C)CCCC(C)C)CC[C@@H]23)C[C@@H](O)C[C@@H]1O`, the compound was classed as inactive in assay [1], in assay [3], in assay [4] and in assay [5]. Besides, the Potency entry in assay [2], in [6], in [7], in assay [11] and in [14] was “inactive” throughout. Besides, the Potency in assay [9] is 8490 nM (active); in assay [10], 21300 nM (active); in assay [16], 13300 nM (active); in assay [17] it was 6680 nM (active).
With `CC(C)(COP(=O)(O)OP(=O)(O)OC[C@H]1O[C@@H](n2cnc3c(N)ncnc32)[C@H](O)[C@@H]1OP(=O)(O)O)C(O)C(=O)NCCC(=O)NCCS` (some centres undefined), the compound was called inactive in [1], in assay [3], in assay [4] and in assay [5]. For the same compound, the Potency entry in assay [2], in assay [6], in [7], in assay [18], in assay [10] and in assay [19] was “inactive” each time. Moreover, the Potency result in assay [16], in assay [17], in assay [11] and in [14] was “inactive” each time.
Take `COc1cc(NS(C)(=O)=O)ccc1Nc1c2ccccc2nc2ccccc12`: the compound was classed as inactive in assay [1], in assay [3], in assay [4] and in assay [5]. Moreover, the Potency is 12600 nM (active) in [2]; 12600 nM [fluorescent] (active) in [6]; 12600 nM [fluorescent] (active) in [18]; 59.6 nM (active) in assay [19]; 66.8 nM (active) in [16]; 8.4 nM (active) in [17]. Moreover, the Potency in assay [12] is 601 nM (active); in assay [20], 10700 nM (active). Also, the Potency result in assay [7], in assay [13] and in [14] was “inactive” throughout.
For `CC(C)CCC[C@@H](C)[C@H]1CC[C@H]2[C@@H]3CC[C@@H]4C[C@H](O)CC[C@]4(C)[C@H]3CC[C@]12C`, the result in assay [1], in [3], in assay [4] and in assay [5] was inactive. Besides, the Potency entry in assay [2], in [6], in assay [7], in assay [8], in assay [10] and in assay [19] was “inactive” each time. Also, the Potency entry in assay [17], in assay [11] and in assay [14] was “inactive” in each case.
Consider `N[C@H](C(=O)O)[C@@H]1CC(Cl)=NO1`, for which the compound was called inactive in [1], in assay [3], in assay [4] and in assay [5]. Also, the Potency result in assay [2], in [6], in assay [7], in assay [18] and in assay [14] was “inactive” each time. For the same compound, the values for the Potency in assay [19] and in assay [17] were 2660 nM (active) and 2980 nM (active), respectively.
`CC[C@@H](C)[C@@H](N)C1=N[C@H](C(=O)N[C@@H](CC(C)C)C(=O)N[C@@H](CCC(=O)O)C(=O)N[C@@H](C(=O)N[C@@H]2CCCCNC(=O)[C@@H](CC(N)=O)NC(=O)[C@@H](CC(=O)O)NC(=O)[C@@H](Cc3cnc[nH]3)NC(=O)[C@@H](Cc3ccccc3)NC(=O)[C@@H]([C@H](C)CC)NC(=O)[C@@H](CCCN)NC2=O)[C@@H](C)CC)CS1` (X1-LE[d(aIle)][dK][dOrn][dI][dF][dH][dD][dN]; lactam 4-C): the result in [1], in [3], in assay [4] and in assay [5] was inactive. For the same compound, the Potency entry in [2], in assay [6], in assay [7], in assay [18], in assay [10] and in assay [16] was “inactive” throughout. The Potency result in assay [17], in assay [11] and in assay [14] was “inactive” in each case.
Take `C[C@]12O[C@H](C[C@]1(O)CO)n1c3ccccc3c3c4c(c5c6ccccc6n2c5c31)CNC4=O`: the result in assay [1], in assay [3], in [4] and in [5] was inactive. Moreover, the Potency entry in assay [2], in assay [6], in assay [7], in assay [18] and in assay [13] was “inactive” in each case. Also, the Potency is 3010 nM (active) in [10]; 237 nM (active) in assay [19]; 376 nM (active) in assay [16]; 376 nM (active) in assay [17]; 11900 nM (active) in assay [14]; 2980 nM (active) in assay [15].
